Here are results for eight molecules from PubChem BioAssay (NCATS).

Several values for one entry are separate records, joined by “and”; a condition that tells them apart may be missing. Identical values can stand only once. Records with an inconclusive call do not appear. The source holds several records for some structures; these can differ, active in one and inactive in another. Activity calls are given as the source filed them. Unless noted, calls follow the shape of the dose curve; as a rule, active = well fitted curve in the direction sought with a large enough effect; inconclusive = small, poorly fitted or top-dose-only effect, or another doubt; inactive = no such curve, though single readings can be large; an effect the other way counts as inactive or inconclusive.

For one assay, the system named is UISO. Briefly: qHTS assay to identify novel small-molecules to repurpose for Merkel cell carcinoma treatment (AID 1296009). Also: nearly all actives have a fitted effect of over 60% in size. Also: potency is read from the fitted curve at half-maximal effect. Particulars: MCC and control cell lines, CellTiter-Glo viability, 72 h; series mostly up to 46 µM. Put shortly:
(§1)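 Cells were treated for 72 hr at 37 degree celsius with compounds in 8- or 11-point dose response. Viability was read by CellTiter-Glo luminescence, normalized to no-cell (cytotoxicity) and DMSO controls.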
In general terms: In qHTS, concentration-response curves come from the screen itself.

A further assay concerns C33A. Briefly: Primary qHTS to identify gynecologic anti-cancer compounds using libraries of approved drugs and bioactive compounds (AID 1345084). Also: nearly all actives have a fitted effect of over 55% in size. Also: potency is read from the fitted curve at half-maximal effect. The settings on record: Gynecologic cancer cell panel viability, ATPlite luminescence, 48 h; series mostly up to 57.5 µM. In short, it runs like this:
(§2)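 Luminescence from the ATPlite ATP-monitoring reagent indicates viable cell number; lower signal means cytotoxicity. Cells received compound 16 h after seeding and were exposed for 48 h across five concentrations.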

The subject of the next assay is Es-2. The assay is described as above. The settings on record: Gynecologic cancer cell panel viability, ATPlite luminescence, 48 h; series mostly up to 57.5 µM. In short, it runs like this: as §2
A further assay concerns HeLa. The description is as above. The settings on record: Gynecologic cancer cell panel viability, ATPlite luminescence, 48 h; series mostly up to 57.5 µM. In short, it runs like this: as §2
A further assay deals with JEG-3. The description is as above. The settings on record: Gynecologic cancer cell panel viability, ATPlite luminescence, 48 h; series mostly up to 57.5 µM. In short, it runs like this:
as §2
In general terms: ATP-based viability assays read luminescence as a measure of living cells.

The subject of another assay is OV90. The description is as above. The settings on record: Gynecologic cancer cell panel viability, ATPlite luminescence, 48 h; series mostly up to 57.5 µM. In short, it runs like this:
as §2

A further assay relates to PA-1. The assay is described as above. The settings on record: Gynecologic cancer cell panel viability, ATPlite luminescence, 48 h; series mostly up to 57.5 µM. Put shortly: as §2
The next assay relates to Tov112D. The assay is described as above. Particulars: Gynecologic cancer cell panel viability, ATPlite luminescence, 48 h; series mostly up to 57.5 µM. Put shortly:
as §2

A further assay concerns MKL-2. Briefly: qHTS assay to identify novel small-molecules to repurpose for Merkel cell carcinoma treatment (AID 1296009). Also: nearly all actives have a fitted effect of over 60% in size. Also: potency is read from the fitted curve at half-maximal effect. The settings on record: MCC and control cell lines, CellTiter-Glo viability, 72 h; series mostly up to 46 µM. In short, it runs like this: as §1
In the next assay the test system is WaGa. The description is as above. Particulars: MCC and control cell lines, CellTiter-Glo viability, 72 h; series mostly up to 46 µM. Put shortly: as §1
In another assay the test system is CASKI. Briefly: Primary qHTS to identify gynecologic anti-cancer compounds using libraries of approved drugs and bioactive compounds (AID 1345084). Also: nearly all actives have a fitted effect of over 55% in size. Also: potency is read from the fitted curve at half-maximal effect. Particulars: Gynecologic cancer cell panel viability, ATPlite luminescence, 48 h; series mostly up to 57.5 µM. In short, it runs like this: as §2
The subject of the next assay is Hek293T. Described as above. Particulars: Gynecologic cancer cell panel viability, ATPlite luminescence, 48 h, control line for the selectivity index; series mostly up to 57.5 µM. Put shortly:
as §2

Another assay deals with Tov-21-G. Described as above. The settings on record: Gynecologic cancer cell panel viability, ATPlite luminescence, 48 h; series mostly up to 57.5 µM. Put shortly: as §2
Another assay has as its system astro. Briefly: Drug repurposing screens with cells derived from glioblastoma tumor samples (AID 1345199). Also: nearly all actives have a fitted effect of over 40% in size. Also: potency is read from the fitted curve at half-maximal effect. As to activity, negative = cell killing: % is scaled to controls: 0 for no effect and ±100 for the full control effect. Particulars: viability, ATP luminescence, 48 h; series mostly up to 45.9 µM. Put shortly: (§3)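 Four patient lines of CD133+ GBM neurospheres were screened at several concentrations; hits were retested in those lines plus three slower-growing GBM lines, using 48-hour treatment and ATP-based viability.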

A short description of assay [1]: qHTS assay to identify inhibitors of the type 1 interferon - major histocompatibility complex class I in skeletal muscle: Counter screen cell viability and HiBit confirmation (AID 1347412). Also: % is scaled to controls: 0 for no effect and ±100 for the full control effect; nearly all actives have a fitted effect of over 60% in size. The settings on record: iHSKM muscle cells + IFN-b, HiBiT or CellTiter-Glo, 24 h; Potency: HiBiT; Viability, at 45.9 µM (top of the series). In short, it runs like this:
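After 24 h with human IFN-beta (4 ng/ml) and compound titrations (top 46 uM final, 1:3, 12 points), HLA-B HiBit myoblasts were lysed for either Nano-Glo HiBiT luminescence or CellTiter Glo viability on paired plates.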

A further assay deals with SKOV3. Briefly: Primary qHTS to identify gynecologic anti-cancer compounds using libraries of approved drugs and bioactive compounds (AID 1345084). Also: nearly all actives have a fitted effect of over 55% in size. Also: potency is read from the fitted curve at half-maximal effect. Particulars: Gynecologic cancer cell panel viability, ATPlite luminescence, 48 h; series mostly up to 57.5 µM. Put shortly: as §2
Assay [2] can be described thus: Drug repurposing screens with cells derived from glioblastoma tumor samples (AID 1345199). Also: nearly all actives have a fitted effect of over 40% in size. Also: potency is read from the fitted curve at half-maximal effect. As to activity, negative = cell killing: % is scaled to controls: 0 for no effect and ±100 for the full control effect. The settings on record: GBM patient neurospheres viability, ATP luminescence, 48 h. In short, it runs like this:
as §3

Assay [3] deals with Nuclear receptor subfamily 1 group I member 2 (Rattus norvegicus) (UniProt Q9R1A7). Briefly: qHTS assay for small molecule activators of the rat pregnane X receptor (rPXR) signaling pathway (AID 651751; call rule not given here; also: 0% is about no effect). Particulars: rPXR reporter cells, luciferase (One-Glo), 24 h.
Nuclear receptor subfamily 1 group I member 2 (Rattus norvegicus), sequence (Q9R1A7 whole entry, looked up): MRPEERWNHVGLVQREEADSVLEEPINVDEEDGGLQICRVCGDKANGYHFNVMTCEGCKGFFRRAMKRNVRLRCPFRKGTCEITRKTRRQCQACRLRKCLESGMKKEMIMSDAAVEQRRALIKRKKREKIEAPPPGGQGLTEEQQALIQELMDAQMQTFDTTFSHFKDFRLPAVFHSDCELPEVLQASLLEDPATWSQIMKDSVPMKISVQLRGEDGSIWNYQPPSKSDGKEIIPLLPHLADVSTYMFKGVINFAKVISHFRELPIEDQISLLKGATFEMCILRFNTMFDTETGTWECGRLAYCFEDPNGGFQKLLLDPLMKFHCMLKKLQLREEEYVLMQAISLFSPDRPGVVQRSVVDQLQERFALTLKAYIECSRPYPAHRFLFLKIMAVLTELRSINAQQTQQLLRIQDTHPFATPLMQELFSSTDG
Another assay has as its system NIH3T3. Briefly: qHTS assay to identify novel small-molecules to repurpose for Merkel cell carcinoma treatment (AID 1296009). Also: nearly all actives have a fitted effect of over 60% in size. Also: potency is read from the fitted curve at half-maximal effect. Particulars: MCC and control cell lines, CellTiter-Glo viability, 72 h; series mostly up to 44.8 µM. In short, it runs like this: as §1
The test system of another assay is CAOV3. Briefly: Primary qHTS to identify gynecologic anti-cancer compounds using libraries of approved drugs and bioactive compounds (AID 1345084). Also: nearly all actives have a fitted effect of over 55% in size. Also: potency is read from the fitted curve at half-maximal effect. Particulars: Gynecologic cancer cell panel viability, ATPlite luminescence, 48 h; series mostly up to 57.5 µM. In short, it runs like this: as §2
The mark [4] stands for this setting: at 45.9 µM (top of the series), tumour line B.
[5] abbreviates: at 45.9 µM (top of the series), tumour line D.
Setting [6] is: at 46.1 µM (top of the series), tumour line C.

As to `COC(=O)Nc1nc2ccc(C(=O)c3cccs3)cc2[nH]1`, the Potency was 0.0235 µM (active) with UISO; 1 µM (active) in the assay with C33A; 0.282 µM (active) in the assay with Es-2; 0.158 µM (active) in the assay on HeLa; 0.355 µM (active) with JEG-3; 7.08 µM (active) in the assay with OV90. The Potency in the assay with PA-1 is 0.224 µM (active); with Tov112D it was 0.316 µM (active).
`Fc1ccc([C@@H]2CCNC[C@H]2COc2ccc3c(c2)OCO3)cc1`: the Potency result in the assay with MKL-2, in the assay on UISO, in the assay on WaGa, in the assay on C33A, in the assay with CASKI and in the assay on HeLa was “inactive” throughout. Besides, the Potency entry (with Hek293T; in the assay with JEG-3; in the assay on PA-1; in the assay on Tov-21-G; with Tov112D; in assay [1]) was “inactive” throughout. For the same molecule, the Potency with astro is 22.4 µM (active).
Turning to `Cc1cn([C@H]2C[C@H](N=[N+]=[N-])[C@@H](CO)O2)c(=O)[nH]c1=O`, the Potency entry in the assay with C33A, in the assay with Es-2, in the assay with HeLa, with Hek293T, in the assay on JEG-3 and in the assay on OV90 was “inactive” throughout. In addition, the Potency result in the assay with SKOV3, with Tov-21-G and in the assay on Tov112D was “inactive” throughout. In addition, the activity, negative = cell killing was -5.14% (inactive) and -10.6% (inactive) in [2] (setting [4]); -11% (inactive) and -22.6% (inactive) in [2] (setting [5]); -8.55% (inactive) and -21.3% (inactive) in assay [2] (setting [6]). The max response in assay [3] was -4.33% (inactive) and 1.62% (inactive).
Consider `OCCN(CCO)c1nc(N2CCCCC2)c2nc(N(CCO)CCO)nc(N3CCCCC3)c2n1`, for which, in the assay with NIH3T3, the molecule was called inactive. Moreover, the Potency entry with UISO, in the assay with WaGa, with C33A, in the assay with CAOV3, in the assay on CASKI and in the assay on Es-2 was “inactive” each time. For the same molecule, the Potency result with Hek293T, with JEG-3, in the assay on PA-1, with SKOV3, in the assay on Tov-21-G and in the assay with Tov112D was “inactive” each time. Besides, the activity, negative = cell killing in assay [2] (setting [4]) was -2.66% (inactive); in assay [2] (setting [5]), -18.5% (inactive); in assay [2] (at 46 µM (top of the series), tumour line A), -9.97% (inactive); in [2] (setting [6]), 1.47% (inactive).
For `CC(COc1ccccc1)N(CCCl)Cc1ccccc1` (stereo not given), the Potency result in the assay with C33A, with CASKI, in the assay with Es-2, with HeLa, in the assay on Hek293T and in the assay with JEG-3 was “inactive” throughout. Further, the Potency entry with OV90, with PA-1, in the assay with SKOV3, in the assay on Tov-21-G, in the assay with Tov112D and with astro was “inactive” throughout. Further, the activity, negative = cell killing in assay [2] (setting [4]) is -26.4% (inactive); in [2] (setting [6]) it was -13% (inactive). In addition, the Potency in [2] (tumour line A) was 20 µM (active).
As to `COc1ccccc1N1CCN(CC(O)COc2cccc3ccccc23)CC1` (stereo not given), the Potency result in the assay on MKL-2, with UISO, with WaGa and with astro was “inactive” in each case. In addition, the Potency was 8.91 µM (active) in the assay on C33A; 14.1 µM (active) in the assay on CASKI; 25.1 µM (active) in the assay on Es-2; 31.6 µM (active) in the assay on Hek293T; 3.55 µM (active) with PA-1; 1.78 µM (active) in the assay on SKOV3. In addition, in assay [2] (tumour line A), the Potency is 12.6 µM (active). For the same molecule, the activity, negative = cell killing in assay [2] (setting [6]) was -13.1% (inactive).
Regarding `CC#C[C@]1(O)CC[C@H]2[C@@H]3CCC4=CC(=O)CCC4=C3[C@@H](c3ccc(N(C)C)cc3)C[C@@]21C`, the Potency was 21.1 µM (active) and 93.5 nM (active) in the assay with MKL-2; 2.96 µM (active) in the assay on UISO. Besides, the Potency result in the assay with C33A, with CAOV3, in the assay with CASKI, with Es-2, in the assay on Hek293T and in the assay with JEG-3 was “inactive” throughout. Further, the Potency result with OV90, in the assay with PA-1, in the assay on SKOV3, in the assay with Tov-21-G and with Tov112D was “inactive” each time.
As for `Clc1ccccc1C(c1ccccc1)(c1ccccc1)n1ccnc1`, the Potency entry with MKL-2, in the assay with UISO, with CAOV3, in the assay with CASKI, with Es-2 and with HeLa was “inactive” each time. Further, the Potency result in the assay with JEG-3, in the assay on SKOV3, with Tov-21-G, with Tov112D and in the assay on astro was “inactive” throughout. Moreover, the Potency is 23.7 µM (active) and inactive in the assay with WaGa; 11.2 µM (active) in assay [2] (tumour line A). For the same molecule, the activity, negative = cell killing in assay [2] (at 20 µM (top of the series), tumour line C) is 1.49% (inactive).
